From ChEMBL document CHEMBL4513216, “Probing the Open Global Health Chemical Diversity Library for Multistage-Active Starting Points for Next-Generation Antimalarials” (ACS Infect Dis, 2020)
In all, about 68,000 compounds went through this assay and about 2,700 (4%) showed an effect of 50% or more. The entries come from a sample that favours strong results as a whole.

These molecules were tested on Plasmodium berghei (assay: Screen against P. berghei liver stage (PbLuc), transformed with Luciferase, at 2uM). Details: tested at 2 uM.
Type: functional, HepG2

| Compound | INHIBITION [%] |
| --- | --- |
| CN1C(=O)C2(CCN(CC3CCC3)C2)c2ccccc21 (centres undefined) | 19.05 |
| CN1C(=O)c2cccc(NC(=O)c3ccc4c(c3)OCCO4)c2C1=O | 27.8 |
| Cc1n[nH]cc1CNC(C)c1cccc(N2CCCC2=O)c1 (centres undefined) | 11.31 |
| Cc1cc(C)n(CC2(CNC(=O)C(c3ccccc3F)N(C)C)CC2)n1 (centres undefined) | 55.85 |
| CCS(=O)(=O)N(C)C1CCN(C(=O)c2cc(C)cc(C)c2)CC1 | -37.02 |
| Cc1c(C2N3CC4(C(C)C)CN2CC(C(C)C)(C3)C4=O)[nH]c(=O)[nH]c1=O (centres undefined) | -2.5 |
| CC(C)(C)CC(=O)NCC(=O)NCC(O)c1ccc2ccccc2c1 (centres undefined) | -29.53 |
| CC(CNC(=O)c1c[nH]nn1)Oc1ccccc1Br (centres undefined) | 67.83 |
| CCNc1nc2cn(-c3ccc(C)c(C)c3)c(=O)c-2c[nH]1 | -5.34 |
| CCc1ccc(S(=O)(=O)Nc2cn(C)cc(Br)c2=O)cc1 | 11.28 |
| O=C(CCNc1ncccn1)NCc1cccc(OC(F)F)c1 | 52.3 |
| CCC(O)CN1CCN(C(=O)CCSC)CC1 (centres undefined) | -38.59 |
| COC(=O)c1ccc(CN(C)C(=O)c2cnsn2)cc1 | -18.04 |
| Cc1cccc(CN2C(=O)C[C@H]3[C@@H]2CCN3Cc2nccs2)n1 | 31.5 |
| CC(NCCN1CCN(C(=O)C2CCCC2)CC1)c1ccccn1 (centres undefined) | -21.99 |
| CCOCC(=O)N1CCC[C@]2(C[C@@H](OCc3ccncc3)CO2)C1 | 55.15 |
| CN(Cc1cncnc1)[C@@H]1CN(Cc2ccco2)C[C@@H]2CCCO[C@@H]21 | -37.2 |
| COCC(=O)N1CCC2(CCC(C(=O)N3CCCC3)O2)CC1 (centres undefined) | 41.38 |
| CN1CCN(S(=O)(=O)c2cncc(F)c2)c2ccccc2C1 | 52.73 |
| COCc1nnc(C(=O)N2CCCC(O)C2)o1 (centres undefined) | 30.88 |
| O=C(c1cccnc1)N1CCN(c2ccnc3ccsc23)CC1 | 4.52 |
| CC[C@H]1CN(S(=O)(=O)c2ccc(OC)cc2)CC[C@H]1CC(=O)O | 45.73 |
| Cc1ccc(-c2cc(CNC(=O)N3CCC(O)CC3)on2)cc1 | -5.7 |
| O=C(NCc1ccccc1)NCC1CCN(Cc2ccsc2)CC1 | 51 |
| CC(C)c1ccc(S(=O)(=O)N2CCCC3(CCCN3S(C)(=O)=O)C2)cc1 (centres undefined) | 42.62 |
| CC(Cn1cccn1)n1cnc2cccc(Cl)c2c1=O (centres undefined) | 33.52 |

| Compound | INHIBITION [%] |
| --- | --- |
| O=C(c1ccno1)N1CCCC(c2ncncc2-c2ccncc2)C1 (centres undefined) | 6.13 |
| Cc1cnc(CN2C[C@H]3CC(Oc4ccccc4)C[C@H]3C2)cn1 (some centres undefined) | 25.06 |
| Cc1ccc(NC(=O)c2ccc(=O)n(CC(=O)NC3CCCC3)n2)cc1 | 50.2 |
| O=C(c1ccc(-n2ccnc2)cc1)N1CCCC(n2ccnc2)C1 (centres undefined) | 28.87 |
| CN(C)C[C@@H]1CN(C(=O)c2cc(F)ccc2F)C[C@@H]1CO | -0.3 |
| CS(=O)(=O)CCN1CC(c2ccccc2)(c2ccccc2)CCC1=O | 19.12 |
| N#Cc1nc(COc2ccc3c(c2)OCO3)oc1N1CCCCCC1 | 18.85 |
| COc1ccc(CCC(C)Nc2cccc(SC)c2)cc1 (centres undefined) | 2.5 |
| CC(NCC1CCN(CCO)CC1)c1cccc(Cl)c1 (centres undefined) | 34.46 |
| c1ccc(-c2cccc(N3CCC(NCCc4cscn4)CC3)c2)cc1 | -8.16 |
| COc1ccnc(N2CCN(CC(O)CN3CCOCC3)CC2)n1 (centres undefined) | 58.05 |
| Cc1cccc2cc(C(=O)N3CCSCC3)n(C)c12 | 19.04 |
| CNC(=O)C1(C)CN(S(=O)(=O)c2cccc(OC)c2)CCO1 (centres undefined) | -4.78 |
| COc1ncc(C(=O)NCc2ccccc2)cn1 | 60.36 |
| Cn1cnc(S(=O)(=O)NCC2(O)CCc3ccccc32)c1 (centres undefined) | 30.34 |
| Cc1cc(C(=O)N2CC[C@@H]3CN(C)S(=O)(=O)[C@@H]3CC2)no1 | -27.81 |
| CCCS(=O)(=O)N1CCC2(CC1)CC(=O)N(Cc1cc(F)cc(F)c1)C2 | 8.76 |
| COC[C@]1(O)CCN(Cc2ccc(N(C)C)nc2)CC1(C)C | 32.21 |
| CC(C)CN1C[C@@H]2CN(S(=O)(=O)c3cccs3)C[C@@H]2C1=O | 29.85 |
| Cc1ccc(CN2CC[C@H]3[C@H](CO[C@H]3CN(C)C)C2)o1 | -0.69 |
| CC(=O)N1CCC2(CC1)CN(C(=O)c1cccc3[nH]ccc13)C2 | 57.92 |
| CN1CCN(C(=O)[C@H]2CC[C@@H]3[C@@H](CCN3Cc3nccs3)O2)CC1 | 1.78 |
| COc1ccnc(N(C)Cc2csc(C)n2)n1 | -21.99 |
| O=C(CCNc1ncccn1)N1CCN(c2nccs2)CC1 | 9.41 |
| CCOc1cccc2c1OCC(C(=O)NS(=O)(=O)c1cncc(Br)c1)=C2 | 51.94 |
| CC(=O)N1CCC2(CC1)C(=O)N(CC1CC1)c1ccccc12 | 24.15 |

| Compound | INHIBITION [%] |
| --- | --- |
| Cn1cc(C(=O)NCc2cn3c(n2)CN(Cc2ccccn2)CC3)cn1 | 53.98 |
| CCC(C)n1cnc(S(=O)(=O)N(C)c2cccnc2N(C)C)c1 (centres undefined) | 11.9 |
| CNC(=O)C1CN(C(=O)Cc2ccc(OC)cc2)Cc2cn(C)nc21 (centres undefined) | 1.75 |
| N#Cc1ccccc1N1CCCN(C(=O)CCc2ccsc2)CC1 | -107.32 |
| N#Cc1ccc(SCCOCCO)c(Cl)c1 | 53.63 |
| Cc1ccc(CN2CC[C@@H](NC(=O)c3cccnc3)[C@H](O)C2)s1 | -38.78 |
| CCS(=O)(=O)N1CCC2(CC1)CN(C(=O)N(C)C)Cc1ccccc12 | 6.79 |
| O=C(O)c1ccn(COc2c(Cl)cccc2Cl)n1 | 10.62 |
| CCN1C(=O)CCCC12CCCN(C(=O)c1ccoc1C)C2 (centres undefined) | 50.17 |
| CO[C@@H]1CCN(C(=O)c2ccsc2)[C@@H]2CN(CC3CC3)C[C@@H]21 | 54.01 |
| Cn1cc(C(=O)N2CCN(Cc3cscn3)CC2)ccc1=O | -15.08 |
| Cc1nn(C(C)C)c(C)c1CN1CCN(C2CCCCC2)C(=O)C1 | -22.72 |
| CCOCCOC(C)C(=O)Nc1ccc2ccn(CCN(C)C)c2c1 (centres undefined) | 27.32 |
| Cc1ccc(S(=O)(=O)NC(=O)CCOCC(C)C)s1 | -13.12 |
| COC(=O)NCC(=O)N1CCCn2nc(CN3CC[C@H](F)C3)cc2C1 | 52.85 |
| NC(=O)c1cc(C2CC2)nc2ccc(F)cc12 | -28.49 |
| O=C(N1CCCC(n2cncn2)C1)C1(c2ccccc2F)CCCC1 (centres undefined) | -15.28 |
| CNC(=O)C1CCN(Cc2cc3c(cc2O)CCC3)CC1 | -23.73 |
| COc1cccc(CN2CCc3nc4ccsc4c(=O)n3CC2)c1 | 34.9 |
| Cc1noc(C)c1C(=O)N1CCC(c2[nH]ncc2S(C)(=O)=O)C1 (centres undefined) | 13.58 |
| COCCS(=O)(=O)Nc1ccc(-n2cncn2)c(F)c1 | 3.33 |
| O=C(Nc1cc(F)ccc1OCC1CCCO1)N1CCCC1 (centres undefined) | -5.1 |
| CC(=O)Nc1ccc(CNCc2ccc(CS(C)(=O)=O)cc2)cc1 | -1.53 |
| CCCS(=O)(=O)N1CCC2(CC1)CN(CC1CCOC1)c1ccccc12 (centres undefined) | 27.67 |
| CCOc1ccccc1C(CC(=O)Nc1ccccc1)NC(C)=O (centres undefined) | 23.45 |
| Cc1nc(C2CCCN(C(=O)c3ccc(OCC4CC4)nc3)C2)no1 (centres undefined) | 28.65 |

| Compound | INHIBITION [%] |
| --- | --- |
| Cc1ccc(C(=O)NS(=O)(=O)c2cccc3cnccc23)c(=O)[nH]1 | -14.17 |
| Cc1c(C(=O)N2CCC(C(O)c3ccc(Cl)cc3)CC2)cnn1C (centres undefined) | 10.22 |
| N#CCCn1cnc2c(F)cc(Br)cc2c1=O | -23.16 |
| Cn1cc(N2C[C@@H]3CN(S(=O)(=O)C4CC4)C[C@@H]3C2=O)cn1 | 63.23 |
| CC(C)c1nnc2n1CCN(CC(=O)N1CCc3sccc3C1)C2 | -38.92 |
| Cn1cnnc1SC1CCc2ccccc2NC1=O (centres undefined) | 21.31 |
| c1cnc(N2CC[C@@H](OCC3CC3)[C@@H]2Cc2cccnc2)nc1 | 23.21 |
| O=C1N(Cc2ccccn2)C[C@H]2CN(C3CCC3)CCN12 | 52.36 |
| Cc1cc(C(C)NC(=O)c2ccc(O)nc2)c(C)o1 (centres undefined) | 56.96 |
| CCOC(=O)CN1C(=O)CN(S(C)(=O)=O)CCC(OC)c2ccccc21 (centres undefined) | 12.44 |
| Cc1ccc(N2CCC(C(=O)O)(n3ccc(C(C)C)n3)CC2)nn1 | -12.36 |
| Cc1nn(C)c(C)c1C1COCCN1C(=O)c1cc(F)ccc1F (centres undefined) | 21.52 |
| Fc1cc(CNCc2ccc3c(c2)CCO3)ccc1N1CCOCC1 | -10.05 |
| Cn1ccnc1CN1CC[C@H](O)[C@@H](n2ccc(=O)[nH]c2=O)CC1 | 31.14 |
| N#Cc1cn(C2CC2)c(=O)n(CC(O)c2ccc(Cl)cc2)c1=O (centres undefined) | 28.33 |
| Cc1nc(N2CCC3(CCCNC3=O)C2)nc2c1CCCC2 (centres undefined) | 62 |
| O=C1CC(NS(=O)(=O)N2CCOCC2)CN1Cc1ccccc1 (centres undefined) | 21.22 |
| CN1C(=O)C(C)(C)COc2cc(NS(=O)(=O)Cc3ccccc3)ccc21 | -18.38 |
| O=C(O)c1ccccc1-c1ccc(CN2CC(c3ccncn3)C2)o1 | -44.74 |
| CC(C(=O)N1CCc2sccc2C1)N1CCC(S(N)(=O)=O)CC1 (centres undefined) | 44.37 |
| CSc1ccccc1C(=O)N(C)C1CCCN(CCc2ccccc2)C1 (centres undefined) | -1.89 |
| COC(=O)CSc1nnc(CCNC(=O)OC(C)(C)C)o1 | 25.59 |
| COc1cccc(CNCC2CCN(CC(C)O)CC2)c1OC (centres undefined) | 61.96 |
| O=C1NCCN(CC2CC2)C12CCN(Cc1ccco1)CC2 | 61.9 |
| CN(CC(=O)Nc1ccc(Br)cn1)C(=O)C(C)(C)C | 8.42 |
| CC(C)N(C)Cc1cc(=O)n2c(n1)CN(C(=O)c1ccnnc1)CCC2 | 25.92 |
